The record followed here is PubChem BioAssay.

A short description of test [1]: optical density shifts of acrAB sulA E. coli – strain DRC41, OD650, 48 h, E. coli filamentation inducer project, primary screen (AID 1152).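 Also: E. coli MC1000 strain DRC41 lacking acrAB efflux pump and sulA.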 The conditions noted are these: higher = more signal, called active from +8 up or from −8 down.
The nature of test [2]: probe aLefty1 binding on compound microarray – biochemical, small-molecule microarray, 635/667 nm fluorescence, primary screen (AID 1153).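 Also: score merges spot fluorescence with signal-to-noise ratio from the scanned slide images.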 The conditions noted are these: higher = more signal.
A short description of test [3]: plasmodial surface anion channel blockers, osmotic lysis – cell-based, P. falciparum Indochina, OD700, 1 h, primary screen (AID 1154). The conditions noted are these: P. falciparum Indochina infected RBC osmotic lysis, higher = more signal, called active from +8 up or from −8 down.
Test [4] can be described thus: plasmodial surface anion channel blockers, osmotic lysis – cell-based, P. falciparum Indochina, OD700, 2 h, primary screen (AID 1155).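 Also: lysis reports solute entry through the parasite surface anion channel PSAC.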 The conditions noted are these: P. falciparum Indochina infected erythrocytes, higher = more signal, called active from +8 up or from −8 down.
The nature of test [5]: changes in parasitized red cell lysis, either direction – P. falciparum Indochina, OD700, 3 h, PSAC antagonist project, primary screen (AID 1156). The note with it: P. falciparum-infected erythrocytes, osmotic lysis, higher = more signal, called active from +8 up or from −8 down.
The nature of test [6]: plasmodial surface anion channel blockers, osmotic lysis – cell-based, P. falciparum Indochina, OD700, 18 h, primary screen (AID 1157). The note with it: P. falciparum Indochina infected erythrocytes, osmotic lysis OD700, 18 h; higher = more signal, called active from +8 up or from −8 down.
The nature of test [7]: S6 kinase pathway phospho-S6 level changes – cell-based, A549, cytoblot, luminescence, serum-stimulated, primary screen (AID 1158).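 Also: serum-stimulated A549 lung adenocarcinoma cells; signal is phosphorylated S6 detected by cytoblot immunostaining with HRP secondary.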 The note with it: 5 h, higher = more signal.
Test [8] concerns the target NADPH oxidase 2 (Homo sapiens) (UniProt P04839). Nature of the test: compounds shifting NOX2 Amplex Red fluorescence – cell-based, HEK293-NOX2, PMA-stimulated, NOX inhibitor project, primary screen (AID 1159). Also: test concentration not given here. The conditions noted are these: 45 min, higher = more signal, called active from +8 up or from −8 down.
Test [9] has as its target NADPH oxidase 4 (Homo sapiens) (UniProt Q9NPH5). Put plainly: compounds shifting NOX4 Amplex Red fluorescence – cell-based, HEK293-NOX4, tetracycline-induced, NOX inhibitor project, primary screen (AID 1160). The conditions noted are these: HEK293-NOX4, Amplex Red H2O2 fluorescence, 45 min; higher = more signal, called active from +8 up or from −8 down.
Test [10] addresses NADPH oxidase 5 (Homo sapiens) (UniProt Q96PH1). Nature of the test: compounds shifting NOX5 Amplex Red fluorescence – cell-based, HEK293-NOX5, NOX inhibitor project, primary screen (AID 1161). The note with it: HEK293-NOX5, ionomycin, 45 min, higher = more signal.

Active and inactive are the calls of the source.

Chain of NADPH oxidase 4 (Homo sapiens) (Q9NPH5 whole entry, looked up): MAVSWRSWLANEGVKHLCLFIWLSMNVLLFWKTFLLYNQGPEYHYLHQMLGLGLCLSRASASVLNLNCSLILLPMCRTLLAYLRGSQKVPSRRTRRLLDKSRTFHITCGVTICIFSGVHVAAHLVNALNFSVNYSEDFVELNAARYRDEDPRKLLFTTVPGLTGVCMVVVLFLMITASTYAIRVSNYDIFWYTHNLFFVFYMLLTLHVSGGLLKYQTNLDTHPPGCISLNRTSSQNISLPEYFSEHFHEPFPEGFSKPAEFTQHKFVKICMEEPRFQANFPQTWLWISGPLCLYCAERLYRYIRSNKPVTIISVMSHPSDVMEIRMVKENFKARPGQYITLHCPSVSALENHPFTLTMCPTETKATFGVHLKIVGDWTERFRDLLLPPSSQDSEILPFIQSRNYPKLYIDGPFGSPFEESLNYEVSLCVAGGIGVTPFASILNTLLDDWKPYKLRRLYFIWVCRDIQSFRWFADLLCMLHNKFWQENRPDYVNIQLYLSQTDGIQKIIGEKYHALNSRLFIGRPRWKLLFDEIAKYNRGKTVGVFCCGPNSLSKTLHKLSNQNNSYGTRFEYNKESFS
Chain of NADPH oxidase 5 (Homo sapiens) (Q96PH1 whole entry, looked up): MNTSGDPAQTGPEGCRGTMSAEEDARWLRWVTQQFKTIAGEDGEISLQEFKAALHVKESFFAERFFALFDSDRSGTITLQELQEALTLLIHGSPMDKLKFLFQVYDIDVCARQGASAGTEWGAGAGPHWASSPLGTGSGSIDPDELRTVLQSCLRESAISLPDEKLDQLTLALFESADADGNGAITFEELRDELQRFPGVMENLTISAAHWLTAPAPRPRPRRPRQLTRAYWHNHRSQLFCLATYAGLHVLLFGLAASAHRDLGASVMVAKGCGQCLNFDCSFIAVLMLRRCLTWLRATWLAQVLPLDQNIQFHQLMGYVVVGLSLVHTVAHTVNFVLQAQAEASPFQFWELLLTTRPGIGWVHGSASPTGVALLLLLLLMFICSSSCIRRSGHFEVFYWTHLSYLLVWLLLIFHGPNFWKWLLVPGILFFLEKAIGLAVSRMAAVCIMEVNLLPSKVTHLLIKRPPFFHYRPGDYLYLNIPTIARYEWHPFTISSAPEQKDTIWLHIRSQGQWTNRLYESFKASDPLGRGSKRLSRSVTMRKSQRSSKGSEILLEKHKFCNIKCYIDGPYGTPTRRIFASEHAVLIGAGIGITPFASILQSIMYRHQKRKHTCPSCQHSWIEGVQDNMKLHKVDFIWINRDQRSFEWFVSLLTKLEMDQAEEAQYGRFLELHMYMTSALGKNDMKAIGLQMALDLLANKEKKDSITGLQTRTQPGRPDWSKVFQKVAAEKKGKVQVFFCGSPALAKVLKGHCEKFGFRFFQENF
Chain of NADPH oxidase 2 (Homo sapiens) (P04839 whole entry, looked up): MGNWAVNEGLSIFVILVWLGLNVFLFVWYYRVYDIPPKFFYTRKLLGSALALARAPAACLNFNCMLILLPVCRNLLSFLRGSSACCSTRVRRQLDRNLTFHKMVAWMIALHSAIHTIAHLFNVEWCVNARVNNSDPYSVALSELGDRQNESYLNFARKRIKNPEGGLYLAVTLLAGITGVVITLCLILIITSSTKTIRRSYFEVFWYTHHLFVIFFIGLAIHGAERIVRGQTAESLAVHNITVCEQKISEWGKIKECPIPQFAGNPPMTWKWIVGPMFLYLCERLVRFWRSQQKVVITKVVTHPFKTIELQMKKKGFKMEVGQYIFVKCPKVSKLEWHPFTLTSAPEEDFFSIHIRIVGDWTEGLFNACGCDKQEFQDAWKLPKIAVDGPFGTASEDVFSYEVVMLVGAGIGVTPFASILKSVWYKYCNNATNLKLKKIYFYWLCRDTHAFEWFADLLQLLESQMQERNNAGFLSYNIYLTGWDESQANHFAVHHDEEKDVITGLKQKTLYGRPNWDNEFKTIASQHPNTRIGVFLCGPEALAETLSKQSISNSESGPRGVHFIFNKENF

Consider `O=C1C2C=CC(C(O)c3ccc(F)cc3)N(Nc3ccccc3)C2C(=O)N1c1ccccc1` (stereo not given), for which the z-score in [1] was -0.789 (inactive); in test [3] it was 10.2 (active); in [4] it was 2.02 (inactive); in test [5], 0.0089 (inactive); in test [6], 1.24 (inactive); in test [7] it was -0.931. For the same compound, the z-score in test [8] is -1.77 (inactive); in test [9] it was -3.42 (inactive); in test [10], -1.96. In [2], this compound displayed a composite z-score of 0.374.
As to `NCCCCCNC(=O)[C@H]1C[C@H]2C(=O)NCC(=O)N2[C@H]1c1cccc(OCCO)c1`, the z-score was 1.5 (inactive) in [1]; 2.03 (inactive) in test [3]; 0.508 (inactive) in test [4]; 2.65 (inactive) in test [5]; 0.0799 (inactive) in [6]; 0.753 in test [7]. Moreover, the z-score is 0.972 (inactive) in test [8], 1.02 (inactive) in test [9] and 1.39 in test [10]. Also, the composite z-score in [2] was -0.505.
In the case of `CC(C)CNC(=O)[C@@]1(c2ccc([N+](=O)[O-])cc2)CC(=O)N(CC23CC4CC(CC(C4)C2)C3)[C@@H]1c1ccc(CO)cc1I`, the z-score in test [1] is -0.998 (inactive); in test [3], 17.2 (active); in test [4] it was 3.11 (inactive); in test [5] it was 2.73 (inactive); in [6], 1.41 (inactive); in test [7] it was -0.472. Besides, the z-score in [8] was 2 (inactive); in test [9], -1.12 (inactive); in [10], 1.75. Also, the composite z-score in test [2] is -0.0114.
For the compound `CCOC(=O)C[C@H]1[C@H](OC(=O)c2ccccc2-c2ccccc2)[C@@H](NC(=O)c2ccc3ccccc3c2)c2cc(OCCCO)ccc2N1C(=O)c1ccc2ccccc2n1`, the z-score in test [1] was 0.0514 (inactive); in test [3] it was 4.5 (inactive); in [4], 0.759 (inactive); in test [5], -0.62 (inactive); in test [6] it was 0.452 (inactive); in [7] it was -0.429. Moreover, the z-score in [8] was 0.349 (inactive); in [9] it was 1.08 (inactive); in [10], 0.803. For the same compound, the composite z-score in test [2] was -0.193.
Consider `COc1ccc(C#Cc2ccc3c(c2)[C@]2(C(=O)N3)[C@H](c3ccc(O)cc3)N3[C@H](c4ccccc4)[C@H](c4ccccc4)OC(=O)[C@H]3[C@@H]2C(=O)N2CCCCCCC2)cc1`, for which the z-score was 0.777 (inactive) in [1]; -0.212 (inactive) in test [3]; -0.763 (inactive) in [4]; -0.272 (inactive) in test [5]; -1.29 (inactive) in test [6]; 2.87 in [7]. In addition, the z-score in test [8] was 0.723 (inactive); in [9], -0.00989 (inactive); in test [10], 0.855. In [2], this compound gave a composite z-score of 2.53.
Turning to `[N-]=[N+]=NCc1ccccc1C[C@@]1(C(=O)N2CCOCC2)N=C(c2ccc(OCCCO)cc2)O[C@@H]1c1ccccc1CN=[N+]=[N-]`, the z-score was 0.562 (inactive) in [1]; 28.2 (active) in test [3]; 21.5 (active) in test [4]; 3.05 (inactive) in test [5]; 5.86 (inactive) in test [6]; 0.0883 in test [7]. Besides, the z-score was -1 (inactive) in test [8], 1.26 (inactive) in test [9] and 1.08 in test [10]. The composite z-score in test [2] came out at 0.429.
For `COc1ccc(CCNC(=O)[C@@]2(Sc3ccc(C)cc3)CC(=O)N(Cc3ccccc3Cl)[C@@H]2c2ccc(CO)cc2I)cc1`, the z-score is 0.265 (inactive) in test [1]; 9.86 (active) in [3]; 0.902 (inactive) in test [4]; 1.53 (inactive) in test [5]; 0.231 (inactive) in test [6]; 0.0671 in test [7]. Moreover, the z-score in [8] is 1.54 (inactive); in test [9] it was -1.54 (inactive); in test [10] it was 1.32. The composite z-score in test [2] came out at 0.198.
`COc1ccccc1CN1C(=O)c2ccccc2[C@@H](C(=O)NCCN2CCOCC2)[C@@H]1c1ccc(CO)cc1`: the z-score in [1] was -0.0157 (inactive); in test [3], 2.67 (inactive); in [4] it was 0.0298 (inactive); in test [5] it was 1.56 (inactive); in test [6], 0.695 (inactive); in [7], 0.513. Also, the values for the z-score in [8], in test [9] and in test [10] were 1.26 (inactive), -0.65 (inactive) and -2.47, respectively. The composite z-score in [2] was -0.211.
For the compound `O=C1C=CC(=O)[C@@H]2CC(COc3ccccc3)=C3[C@@H](CCc4ccccc4)OB(O)C[C@@H]3[C@H]12`, the z-score in test [1] is -0.365 (inactive); in [3], 3.41 (inactive); in [4], -0.0365 (inactive); in test [5], -0.0433 (inactive); in test [6], 0.0107 (inactive); in test [7], 0.0482. The z-score in test [8] is -0.511 (inactive); in test [9], -3.32 (inactive); in test [10], -5.88. The composite z-score in test [2] is 0.0491.
In the case of `COc1ccc([Si](C)(C)[C@H]2[C@H](CC(=O)N(CCO)Cc3ccccc3)O[C@@]3(C(=O)N(Cc4cccc(N5CCC5=O)c4)c4ccccc43)[C@@H]2C)cc1`, the z-score in test [1] is 2.2 (inactive); in test [3] it was 11.6 (active); in test [4] it was 1.88 (inactive); in [5], -0.614 (inactive); in test [6], -0.356 (inactive); in test [7], 0.408. Further, the figures for the z-score in test [8], in test [9] and in [10] were 0.804 (inactive), 0.957 (inactive) and 1.43, respectively. The composite z-score in [2] was determined as 0.356.
With `C=CCC(OC(C)=O)[C@@H]1[C@@H](N(Cc2ccc(-c3cccc(C(F)(F)F)c3)o2)C(=O)c2ccc(C)cc2)c2cc(OCCCO)ccc2N1C(=O)c1ccc(-c2ccccc2)cc1` (stereo not given in full), the z-score in test [1] was 1.35 (inactive); in [3], 1.93 (inactive); in test [4] it was 0.705 (inactive); in test [5], -0.0802 (inactive); in test [6], -0.0352 (inactive); in test [7], -0.047. The values for the z-score in [8], in [9] and in [10] were -3.28 (inactive), 0.822 (inactive) and 2.25, respectively. Besides, the composite z-score in test [2] was -0.0464.
For the compound `CCOC(=O)C[C@H]1[C@H](OC(=O)c2ccc(C(=O)c3ccccc3)cc2)[C@@H](NC(=O)C2CCCCC2)c2cc(OCCCO)ccc2N1C(=O)c1ccccc1`, the z-score in [1] was -1.01 (inactive); in [3], 1.31 (inactive); in test [4], -0.889 (inactive); in test [5], -0.562 (inactive); in test [6], -0.23 (inactive); in [7] it was -0.0118. Besides, the z-score is 0.469 (inactive) in [8], 1.26 (inactive) in test [9] and 1.77 in test [10]. Moreover, the composite z-score in test [2] came out at 0.315.
